Unmarked numbers belong to inactive results. The source made the active and inactive calls. The call rests on the fitted dose curve; in most records, active means well fitted curve in the direction sought with a large enough effect in the repeat runs; inconclusive means weak or mixed curves; inactive means flat fitted curve, though single readings scatter.
assay: qHTS assay to test for compound auto fluorescence at 535 nm (green) in HEK293 cell free culture (AID 720682); conditions: cell-free medium, green autofluorescence 485/535 nm, active compounds read high; series mostly up to 91.3 µM; activity change: at the top concentration
Excerpt: U.S. Tox21 Program National Center for Advancing Translational Sciences [NCATS] NIH Chemical Genomics Center [NCGC] U.S. Environmental Protection Agency [EPA] National Institutes of Environmental Health Sciences [NIEHS] National Toxicology Program [NTP] U.S. Food and Drug Administration [FDA] Tox21 Assay Overview: Compound auto fluorescence often interferes with screening of the compound library against various biological targets and signaling pathways. Some of these compounds may have fluorophoric properties. Such properties may interfere with the assay outputs resulting in false positives and/or negatives. To decrease such complications and ensure the compound activities are relevant in terms of biological response, the Tox21 10K compound library was screened for auto fluorescence. From the fluorophores used as reporter signals in our screening assays, the auto fluorescence equivalencies of compounds against three fluorophores have been evaluated: Triamterene, Fluorescein and Rose Bengal sodium for blue, green and red fluorescence, respectively. The fluorescence intensities were measured using Excitation/Emission wavelengths at 405/460nm, 485/535nm and 540/590nm for blue, green and red labels, respectively. This assay includes the green fluorescence data.
Tox21 Assay Protocol Summary: 5 uL of culture medium (DMEM containing 10% FBS) per well was dispensed into black wall/clear bottom 1536-well plates using a Multidrop Combi Dispenser (ThermoFisher Scientific, Waltham, MA). After 23 nL compound or DMSO vehicle was transferred into assay plate by a pintool work station (Kalypsys, San Diego, CA), fluorescence intensities in the assay plates were measured by an Envision (PerkinElmer, Shelton, CT) plate reader using three labels for measuring blue, green and red fluorescence at […] 460, 535 and 590nm respectively.
On the % scale 0 is the no-effect control and ±100 the full control effect.

Point of comparison: CCCOCCC, “activity change” value 0.0147%. Against it:
- CCOc1ccccc1N — higher, 0.0243%
- O=C(C(Cl)Cl)N1CCOC12CCCCC2 — lower, -0.0024%
- CCCCCCCCCC#N — lower, -0.0122%
- CC1(O)CSC(C)(O)CS1 (stereo not given) — higher, 0.138%
- OCCN(CCO)CCN(CCO)CCO — higher, 0.0412%
- CO[Si](C)(C)OC — higher, 0.0281%
- COC(C)CCO (stereo not given) — lower, -0.0356%
- Oc1ccccc1F — lower, -0.0085%
- O=S(=O)(O)C(F)(F)F — lower, -0.0358%
- CCCC1CCC(=O)O1 (stereo not given) — lower, -0.173%
- CC(C)C[C@H](NC(=O)OCC1c2ccccc2-c2ccccc21)C(=O)O — lower, 0.0074%
- CC(C)C(=O)OC/C=C/c1ccccc1 — lower, -0.172%
- CC/C=C\CCOC(=O)C(C)C — lower, 0.0075%
- CCNCCO — lower, -0.0139%
- COc1nc(C)nc(NC(=O)NS(=O)(=O)c2ccccc2OCCCl)n1 — lower, -0.0051%
- COc1cc(C)ccc1C(C)C — higher, 0.0988%
- Cc1ccc(C(C)C)cc1O — lower, -0.0268%
- O=C(O)c1cccc(Cl)c1Cl — lower, -0.0818%
- Cc1ccc([N+](=O)[O-])c(N)c1 — higher, 0.0896%
- O=C1CCN(c2ccccc2)N1 — higher, 0.0416%
- CCN(CC)C(=O)N(CC)CC — higher, 0.0294%
- CC[C@H]1CC[C@H](NCc2cc3c(cc2OC)[C@H]2C[C@H]2C(=O)N3C)[C@H](c2ccccc2)N1 — higher, 0.0434%
- O=C1CCCCC1C1CCCCC1 (stereo not given) — lower, -0.258%
- CCOC(=O)COc1ccc2c(c1)CC(NCC(O)c1cccc(Cl)c1)CC2 (stereo not given) — higher, 0.1%

Point of comparison: Cc1ccccc1C(=O)Nc1ccc(C(=O)N2CCCC(O)c3cc(Cl)ccc32)c(C)c1 (stereo not given), “activity change” value -0.0868% [at 46 µM]. Against it:
- Cc1cc(NS(=O)(=O)c2ccc(N)cc2)nc(C)n1 — higher, -0.0112% [at 46 µM]
- CCCCC(=O)O[C@]1(C(=O)CO)[C@H](C)C[C@H]2[C@@H]3CCC4=CC(=O)C=C[C@]4(C)[C@@]3(F)[C@@H](O)C[C@@]21C — higher, -0.0394% [at 46 µM]
- O=c1[nH]cnc2c1ncn2[C@@H]1O[C@H](CO)[C@@H](O)[C@H]1O — higher, 0.0074% [at 46 µM]
- Cc1c(C(=O)NCCO)[n+](=O)c2ccccc2n1[O-] — higher, -0.0191% [at 46 µM]
- CCC(=O)Nc1ccc(O)cc1 — higher, -0.0458% [at 46 µM]
- CN1C(=O)CC(c2ccccc2)C1=O (stereo not given) — higher, -0.0831% [at 46 µM]
- Cc1nnc(SCC2=C(C(=O)O)N3C(=O)[C@@H](NC(=O)Cn4cnnn4)[C@H]3SC2)s1 — higher, 0.0053% [at 46 µM]

Point of comparison: CCN[C@H]1CN(CCCOC)S(=O)(=O)c2sc(S(N)(=O)=O)cc21, activity change -0.0447% [at 18.6 µM]. Against it:
- CCN(CCCc1ccccc1)CCCc1ccccc1 — higher, 0.0298% [at 18.6 µM]
- COc1cc(N)c(Cl)cc1C(=O)NC1CCN(Cc2ccccc2)CC1 — higher, -0.0003% [at 18.6 µM]
- Cc1c(-c2ccccc2)oc2c(C(=O)OCCN3CCCCC3)cccc2c1=O — lower, -0.0846% [at 18.6 µM]

Point of comparison: Cc1c(N)cccc1N, “activity change” value 0.106% [at 95.7 µM]. Against it:
- C=C(C)C(=O)OCCOP(=O)(O)O — lower, 0.0215% [at 95.7 µM]

For CN(C)Cc1ccccc1, the outcome was “inactive”.
